The conditions of assay [1]: Ebola virus entry assay, green fluorescence channel.
The conditions of assay [2]: Ebola virus entry assay, blue channel fluorescence.
For assay [3] the following is noted: Ebola virus entry assay, ratio channel.
For assay [4] the following is noted: Ebola virus entry assay, reporter ratio channel; Channel type: primary.
For assay [5] the following is noted: Ebola virus entry assay, blue channel (ratio component).

These results are taken from PubChem BioAssay (NCATS).

Values without a mark were called inactive. For part of these data: Measured potencies and affinities stand elsewhere. Activity calls are given as the source filed them. The rule behind the calls is not given here.
Throughout, for efficacy: 0% is about no effect.

As for `O=C(c1ccc(F)cc1)C1CCN(CCn2c(=O)[nH]c3ccccc3c2=O)CC1`, the efficacy in assay [1] was 78.1%. The concentration at half-maximal activity (AC50) is 28.2 µM (active) in assay [2], 17.8 µM (active) in assay [3] and 17.8 µM (active) in assay [4].

`CCN(CC)CCCN(c1ccccc1)C1Cc2ccccc2C1`: in assay [1], the efficacy was 47.4%. The half-maximal activity concentration (AC50) in assay [2], in assay [3] and in assay [4] was 3.55 µM (active) each time.

On to `NCCNc1cccc2ccccc12`, for which, in assay [1], the efficacy was 85.8%. Besides, the AC50 in assay [2] was 39.8 µM (active); in assay [3] it was 25.1 µM (active); in assay [4], 25.1 µM (active).

Take `Cc1nc2ccccc2n1Cc1ccc(Cl)cc1`: the efficacy in assay [1] was 42.7%. Further, the outcome in assay [2], in assay [3] and in assay [4] was inactive.

`CCCCC(=O)O[C@]1(C(=O)CO)CC[C@H]2[C@@H]3CCC4=CC(=O)CC[C@]4(C)[C@H]3[C@@H](O)C[C@@]21C`: in assay [1], the efficacy is 66.7%. For the same molecule, the outcome in assay [2], in assay [3], in assay [4] and in assay [5] was inactive.

Consider `O=C(CS)Nc1ccccc1`, for which the efficacy in assay [1] was 30.5%. The call in assay [2], in assay [3] and in assay [5] was inactive. Further, the half-maximal activity concentration (AC50) in assay [4] is 25.1 µM (active).

With `CCCCCC(=O)O[C@]1(C(C)=O)CC[C@H]2[C@@H]3CCC4=CC(=O)CC[C@]4(C)[C@H]3CC[C@@]21C`, in assay [1], the efficacy is 74.4%. The molecule was called inactive in assay [2], in assay [3], in assay [4] and in assay [5].

`COC(=O)c1nc(Cl)c(Cl)nc1N`: the efficacy in assay [1] is 66.4%. For the same molecule, the result in assay [2] and in assay [5] was inactive. Besides, the AC50 in assay [3] and in assay [4] was 4.47 µM (active) in each case.

Consider `C=CCNc1nc(NCC=C)nc(N2CCN(C(c3ccc(F)cc3)c3ccc(F)cc3)CC2)n1`, for which, in assay [1], the efficacy is 31%. In addition, the molecule was classed as inactive in assay [2], in assay [3], in assay [4] and in assay [5].

Turning to `CCOCCn1c(N2CCCN(C)CC2)nc2ccccc21`, the efficacy in assay [1] is 58.4%. Further, the call in assay [2], in assay [3] and in assay [5] was inactive. In addition, in assay [4], the AC50 is 39.8 µM (active).

For the molecule `CC1=C(C)C(=O)C(CCCCC#CCCCC#CCO)=C(C)C1=O`, the efficacy in assay [1] was 49.4%. The result in assay [2], in assay [3], in assay [4] and in assay [5] was inactive.

For the molecule `Nc1ccc(C(=O)N2CC3CC(CN(Cc4ccccc4)C3)C2)cc1`, the efficacy in assay [1] was 68.8%. The molecule was classed as inactive in assay [2], in assay [3] and in assay [5]. Besides, the AC50 in assay [4] was 31.6 µM (active).

On to `CC(=O)[C@@]1(O)CC[C@H]2[C@@H]3C[C@H](C)C4=CC(=O)CC[C@]4(C)[C@H]3CC[C@@]21C`, for which the efficacy in assay [1] was 52.6%. Moreover, the molecule was called inactive in assay [2], in assay [3], in assay [4] and in assay [5].

Regarding `O=C(Nc1ccc(S(=O)(=O)N2CCOCC2)cc1)c1cc(Cl)ccc1NS(=O)(=O)c1ccc(Cl)s1`, the efficacy in assay [1] was 119%. In addition, the outcome in assay [2], in assay [3] and in assay [5] was inactive. For the same molecule, in assay [4], the AC50 was 39.8 µM (active).

Turning to `C[C@]12CCC(=O)C=C1[C@@H]1C[C@@H]1[C@H]1[C@@H]3[C@@H]4C[C@@H]4[C@@]4(CCC(=O)O4)[C@@]3(C)CC[C@@H]12`, in assay [1], the efficacy was 65.1%. The outcome in assay [2], in assay [3] and in assay [5] was inactive. The AC50 in assay [4] was 39.8 µM (active).

With `Nc1ccc2c(c1)CN1C(=O)c3ccccc3C1=N2`, the efficacy in assay [1] is 64.3%. The result in assay [2], in assay [3], in assay [4] and in assay [5] was inactive.

Regarding `Nc1nc2ccccc2n1Cc1ccc(F)cc1`, the efficacy in assay [1] is 54.1%. Besides, the molecule was classed as inactive in assay [2], in assay [3] and in assay [5]. The AC50 in assay [4] was 39.8 µM (active).

Turning to `Oc1ccc(/C=C/c2cc(O)cc(O)c2)cc1`, the efficacy in assay [1] is 48.9%. Further, the outcome in assay [2], in assay [3], in assay [4] and in assay [5] was inactive.

With `C[C@@H]1C[C@H]2[C@@H]3CCC4=CC(=O)C=C[C@]4(C)[C@@]3(F)[C@@H](O)C[C@]2(C)[C@@]1(O)C(=O)COC(=O)c1ccncc1`, the efficacy in assay [1] is 33.7%. The result in assay [2], in assay [3] and in assay [5] was inactive. Besides, in assay [4], the AC50 was 39.8 µM (active).

With `C#C[C@]1(O)CC[C@H]2[C@@H]3[C@H](C)CC4=C(CCC(=O)C4)[C@H]3CC[C@@]21C`, the efficacy in assay [1] is 42.7%. The molecule was called inactive in assay [2] and in assay [5]. Also, the AC50 in assay [3] and in assay [4] was 15.8 µM (active) throughout.

With `O=Cc1ccccc1C=O`, in assay [1], the efficacy was -22.6%. Besides, the outcome in assay [2], in assay [3], in assay [4] and in assay [5] was inactive.

As to `c1cnc(N2CCN(Cc3ccc4c(c3)OCO4)CC2)nc1`, the efficacy in assay [1] is 47.2%. Besides, the call in assay [2], in assay [3], in assay [4] and in assay [5] was inactive.

For the molecule `CCC(=O)O[C@]1(C(=O)SCF)[C@H](C)C[C@H]2[C@@H]3C[C@H](F)C4=CC(=O)C=C[C@]4(C)[C@@]3(F)[C@@H](O)C[C@@]21C`, in assay [1], the efficacy is 69.2%. Besides, the call in assay [2], in assay [3], in assay [4] and in assay [5] was inactive.

Consider `C[C@]12CCC(=O)C=C1CC[C@@H]1[C@@H]2CC[C@@]2(C)[C@H]1CC[C@]2(O)C(=O)CO`, for which the efficacy in assay [1] is 55.8%. Further, the call in assay [2], in assay [3], in assay [4] and in assay [5] was inactive.

Take `O=C(Nc1ccc([N+](=O)[O-])cc1)Nc1ccc([N+](=O)[O-])cc1`: the efficacy in assay [1] was -37.1%. The molecule was classed as inactive in assay [2], in assay [3], in assay [4] and in assay [5].

Regarding `CCOC(=O)OCC/C(SC(=O)OCC)=C(\C)N(C=O)Cc1cnc(C)nc1N`, the efficacy in assay [1] is 26.7%. For the same molecule, the molecule was classed as inactive in assay [2], in assay [3], in assay [4] and in assay [5].

`CCCCC/C=C\C/C=C\CCCCCCCC(=O)NC(C)c1ccccc1` (stereo unspecified): in assay [1], the efficacy was 130%. Besides, the call in assay [2], in assay [3] and in assay [5] was inactive. Besides, the AC50 in assay [4] was 39.8 µM (active).

In the case of `CC(=O)OCC(=O)[C@@]1(O)CC[C@H]2[C@@H]3CCC4=CC(=O)C=C[C@]4(C)[C@H]3[C@@H](O)C[C@@]21C`, the efficacy in assay [1] is -46.1%. Besides, the outcome in assay [2], in assay [3], in assay [4] and in assay [5] was inactive.

As to `Nc1cc(C(F)(F)F)ccc1S`, the efficacy in assay [1] is -31.2%. Besides, the outcome in assay [2], in assay [3], in assay [4] and in assay [5] was inactive.

In general, AC50 refers to the concentration at which the activity in the assay is half-maximal.
